PfHsp90 set2: reduces growth (ATP signal) of yeast expressing P. falciparum Hsp90. S. cerevisiae expressing PfHsp90, BacTiter-Glo ATP, 48 h; yeast lacking PDR1 and PDR3 efflux regulators. inhibition, % at 9.4 µM. actives 0.32% (n = 310,000). AID 504621;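 active = every replicate shows inhibition above about 80%, whatever the replicate mean, limit read from the data; inconclusive = mean inhibition reaches the set limit but some replicate falls short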;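 also: 0% = DMSO neutral controls and 100% = 20 µM radicicol positive controls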
Shn3 inh set2: Schnurri-3 reporter inhibition in Clone20 osteoblasts. inhibition, % at 12.5 µM. Clone20 osteoblast Shn3 3'UTR firefly luciferase, 24 h. actives 0.52% (n = 360,000). AID 588674;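 active = mean inhibition of at least 75% with every replicate also reaching 75%; inconclusive = mean inhibition at least 75% but some replicate below; inactive = mean inhibition below 75%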;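 also: 0% = median of neutral control wells and 100% = pilot-screen positive control compound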
Beta apoptosis: blocks beta cell apoptosis. protection from apoptosis, % (test concentration not listed). INS-1E cytokine-induced death, ATP luminescence, 48 h; percent of positive-control rescue, neutral wells zero. AID 435005. actives 0.8% (n = 300,000);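 active = Every replicate reaches about 75%, or at least half do and their mean reaches it too, limit read from the data; inconclusive = At least half of replicates reach the limit but their mean does not; inactive = Under half of replicates reach the limit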;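 also: 0% = cytokine-treated negative control wells and 100% = positive control rescue; higher means more ATP so stronger rescue from cytokine killing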
CSC inhib: blocks cancer stem cells. cancer stem cell-like cells viability, luminescence. inhibition, % at 7.5 µM. actives 1.1% (n = 300,000). AID 2717; in the data active = inhibition above about 75%; inconclusive = no clear call, values can overlap the other calls; tested in HMLE shEcad cells
Calb FLC: affects C. albicans growth with fluconazole | C. albicans CaCi-2 (fluconazole-resistant clinical isolate) + fluconazole, Alamar Blue growth, 48 h | growth inhibition, % (concentration not given with the values) | actives 0.57% (n = 300,000) | AID 1979;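 active = growth inhibition above about 58% in most replicates, limit read from the data, passing the limit was not always enough; inconclusive = exactly half the replicates above a set limit; inactive = most replicates below a set limit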;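 also: all wells also contain fluconazole at 8 µg/ml as a sub-toxic cotreatment; 0% = median of DMSO wells and 100% = median of geldanamycin control wells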
* hit, by the source's call; ? = inconclusive; . = not tested or not shown; + = active, no number. An excerpt weighted towards active compounds, which were near 2.2% of everything screened.

SMILES | PfHsp90 set2 | Shn3 inh set2 | Beta apoptosis | CSC inhib | Calb FLC
COc1ccc(/C=C/C(=O)C2CC2)cc1COc1c(C)cccc1C | 0 | 5 | 11 | 48 | 97*
COc1ccccc1OCC(=O)/C=C1/N(C)c2ccccc2C1(C)C | -32 | 71 | 26 | 9 | 11
COc1ccc(S(=O)(=O)N(C)C[C@H]2Oc3ccc(NS(=O)(=O)c4cn(C)cn4)cc3C(=O)N([C@H](C)CO)C[C@@H]2C)cc1 | 0 | 5 | . | . | .
CC(Oc1cc(F)ccc1[N+](=O)[O-])C(=O)N(C)CC(=O)Nc1ccccc1C(F)(F)F (stereo not given) | 2 | 4 | -4 | 6 | -14
CC(=O)c1ccc(S(=O)(=O)N(C)CCCC(=O)NCc2ccc3c(c2)OCO3)cc1 | . | 12 | . | . | .
COc1cc(SC)ccc1C(=O)OCC(=O)NC1CC1 | -3 | -10 | . | . | 98*
NC(=O)N/N=C/c1cn(-c2ccccc2)nc1-c1cccs1 | 16 | -66 | 19 | 28 | 31
O=C1N/C(=N\N=C\c2cccnc2)SC1Cc1ccc(SC(F)F)cc1 (stereo not given) | 18 | 61 | 88* | 99* | 70
O=C(c1ccco1)N1CCN(C2CC(=O)N(c3ccc(F)c(Cl)c3)C2=O)CC1 (stereo not given) | -18 | 7 | -5 | -2 | -10
COc1ccc2c(c1)[C@H]1[C@H](CO2)[C@H](c2ccccc2)[C@]2(C)C(=O)Nc3ccc(C)cc3C(=O)N12 | + | -1 | 12 | . | .
CCCc1cc(=O)[nH]c(SCC(=O)Nc2cc(S(=O)(=O)N(CC)c3ccccc3)ccc2Cl)n1 | 10 | 8 | -3 | 42 | .
Cc1ccc2nc(Cl)c3nnnn3c2c1 | 107* | 97* | -15 | ? | 97*
O=S(=O)(c1ccc(Cl)s1)N1CCCc2cccc(O)c21 | . | -106 | 13 | . | 68*
O=C(c1ccc2c3n(nc2c1)-c1ccccc1CO3)N1CCOCC1 | 29 | -56 | . | 98* | 3
O=C1C(=C(c2ccccc2)N2CCOCC2)Cc2ccccc21 | . | 98* | . | . | .
Cc1ccc(-c2csc(NC(=O)c3ccc([N+](=O)[O-])o3)n2)cc1 | 6 | 16 | 46 | 127* | -9
O=C(Nc1nccs1)c1ccc(COc2ccccc2Br)o1 | -29 | -26 | 1 | 196* | 21
COc1ccc(OC)c(/C=C/c2ccc3cccc(O)c3n2)c1 | -13 | -3 | 38 | 39 | -7
CN(C)c1ccc2nc3ccc(=O)cc-3sc2c1 | . | 39 | . | . | .
COCCN1C=C2C(=O)C(C)(OC(=O)CCC(=O)OC)C(=O)C(Br)=C2C=C1c1ccc(OC)cc1 (stereo not given) | 5 | 15 | -21 | 9 | 12
O=C(CN1CCCCC1)NNc1nc(-c2ccccc2)c2cc(Br)ccc2n1 | 4 | . | 6 | 8 | -4
CC(=O)NC(C)c1cc(Cl)c2cccnc2c1O (stereo not given) | -3 | 27 | 92* | 47 | .
COc1ccc(CCNC(=O)c2ccc(S(=O)(=O)N3CCCCC3)cc2)cc1 | -14 | 11 | . | . | .
CC(C)(C)[C@H]1CCC(=O)N([C@H](CSc2ccc(Br)cc2)Cc2ccccc2)CC1 | 10 | 13 | 5 | 2 | .
O=C1/C(=N\S(=O)(=O)c2cccs2)C([n+]2cccc(Cc3ccccc3)c2)=C([O-])c2ccccc21 | -8 | . | 101* | 54 | 9
SMILES | PfHsp90 set2 | Shn3 inh set2 | Beta apoptosis | CSC inhib | Calb FLC
O=C(Nc1cccc(Br)c1)c1cccc(OC(=S)N2CCOCC2)c1 | 8 | 54 | . | 0 | 18
COc1ccc(C(=O)/C=C/c2ccc(OC)c(Cn3nnc4ccccc43)c2)cc1 | 22 | -4 | 3 | 77* | 32
CNC(=O)c1nnsc1S(=O)(=O)c1ccc(Cl)cc1 | -118 | 99* | . | . | -7
Nc1ccc2cc3[nH]c4cc(N)ccc4c3nc2c1 | -2 | 90* | . | . | .
Cc1cc(C)nc(NC(=O)/C=C/c2ccccc2Cl)n1 | . | -32 | 8 | . | 22
CC(C)c1ccc(O)c(NC(=O)c2cccnc2)c1 | 7 | -5 | -1 | -5 | 3
CCOc1ccc(CN(C)C(=O)c2cccc(S(=O)(=O)N3CCCC3)c2)cc1OC | . | 9 | -8 | 2 | .
O=C(Oc1ccc(Cl)c2cccnc12)c1cccnc1 | 112* | 17 | . | 72 | -15
C=CCSc1nc(-c2ccccc2)c(C#N)c(=O)[nH]1 | -15 | -25 | -4 | 1 | -11
O=C(COc1cccc(C(F)(F)F)c1)N1CCN(c2ccc(O)cc2)CC1 | 25 | 13 | 3 | 78* | 15
Cc1ccnc(NC(=O)c2ccc(OCc3c(C)noc3C)cc2)c1 | . | -54 | . | . | .
CC1CN(c2ccc([N+](=O)[O-])c(NCCOc3ccccc3)c2)CC(C)N1 (stereo not given) | 2 | -3 | 1 | 62 | -1
Cc1ccc(-c2csc3ncnc(NS(=O)(=O)c4ccc(Cl)cc4)c23)cc1 | 9 | 0 | 5 | 82* | 46
N#C/C(=C\C=C\c1ccccc1[N+](=O)[O-])C(=O)NC1CCCCC1 | . | 3 | -15 | 82* | 40
CC(C)(C)OC(=O)NCC12C=CC(O1)C1C(=O)N(Cc3ccccc3)C(=O)C12 (stereo not given) | 50 | 0 | -4 | -6 | -1
N=c1n(Cc2ccccc2)c2ccccc2n1CC(O)COc1ccc(Cl)cc1Cl (stereo not given) | -24 | 92* | . | . | ?
CC(C)(C)C(=O)Nc1ccc(NC(=O)c2ccco2)nc1 | 19 | 90* | 2 | 2 | 11
CCN(CC)c1nc(C#N)nc(N(CC)CC)n1 | -8 | -2 | . | . | -4
c1ccc(-c2nc(N3CCCCCC3)c3ccccc3n2)nc1 | . | 80 | 123* | -4 | -3
CN1C(=O)/C(=C\C(=O)c2cccs2)c2ccccc21 | 1 | 31 | . | . | 97*
O=[N+]([O-])c1cccc(-c2csc(N/N=C/c3cccc(O)c3)n2)c1 | 4 | -22 | 4 | 87* | 2
O=[N+]([O-])c1ccc(C=NNc2ccccc2)cc1 | -13 | -26 | . | . | .
CCC(C)c1ccc(O)c(NC(=S)NC(=O)c2cccnc2)c1 (stereo not given) | -2 | -20 | . | 31 | 82*
CC(C)c1ccc(NC(=O)Nc2nc(C(N)CCc3ccccc3)cs2)cc1 (stereo not given) | . | 97* | . | . | .
Cn1cc(/C=C/c2cc[n+](C)cc2)c2cc(Cl)ccc21 | 6 | -7 | 95* | -9 | 82*
CCc1cc(=S)n2c([nH]c3ccccc32)c1C#N | 47 | 23 | -3 | . | 97*
C(=NNc1ccc2ccccc2n1)c1ccccn1 | . | 92* | . | . | .
Cc1cccc(N2CCN(C(=O)CCc3nc4ccccc4c(=O)[nH]3)CC2)c1C | -25 | 18 | -4 | -4 | .

Bioassay records (PubChem BioAssay)
